Only some compounds are listed: those with a hit (about 1.3% of all), similar ones and a draw of the others.
PKM2 act: PKM2 (human) enzyme activation | purified PKM2, Kinase-Glo ATP luminescence, activation; response scale: 0% is enzyme alone, no compound | Potency, µM (series often up to 57.5 µM), for the others: at the highest dose activation, usual class: activators | 0.34% of 260,000 active | AID 1631; further: nearly all actives have a fitted effect of over 55% in size
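Kinase-Glo luminescence reports ATP generated from ADP (0.1 mM) and PEP (0.5 mM) by purified hPK-M2 after 1 h at room temperature, pH 7.2 imidazole buffer; intermediate enzyme activity allows detecting inhibitors and activators.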
TrxR1 substrate: substrates of rat thioredoxin reductase 1 | Potency, µM (doses to about 114 µM), for inactives: at the highest dose activity change, negative = substrate turnover | purified TrxR1 substrate turnover, NADPH consumption readout | AID 588456 | O89049 | 0.01% of 390,000 active; further: nearly all actives have a fitted effect of over 50% in size
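Rat TrxR1, dispensed at 90 nM, was prereduced with 400 uM NADPH (final) for 5 min at ~22 deg C, then incubated with compound 15 min before 400 uM selenite. A first-read NADPH fluorescence drop versus no-compound background flagged substrates.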
Anesthetic bind: candidate novel general anesthetic via apoferritin binding; P02791; apoferritin/1-aminoanthracene competitive binding, fluorescence; Potency, µM (titrated, usually from 77.5 µM), without a hit: at the highest dose activity change, negative = displacement, hits mostly inhibitors; 0.074% of 350,000 active; AID 485281; further: nearly all actives have a fitted effect of over 20% in size
Target sequence (P02791 2-175 limits assumed): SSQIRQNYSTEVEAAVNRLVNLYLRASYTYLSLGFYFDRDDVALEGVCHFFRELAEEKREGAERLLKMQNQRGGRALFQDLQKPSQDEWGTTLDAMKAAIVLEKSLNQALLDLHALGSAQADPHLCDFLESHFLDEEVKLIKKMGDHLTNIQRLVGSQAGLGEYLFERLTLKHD
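Horse-spleen apoferritin (10 uM) was mixed with 50% saturated 1-aminoanthracene in PBS, exposed to compounds for 10 min at room temperature, and read for fluorescence (ex 380 nm, em 535 nm). Competitive displacement was fitted with a four-parameter Hill equation.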
TrxR1 inh: rat TrxR1 inhibition. O89049. recombinant rTrxR1, NADPH fluorescence consumption, selenite substrate. Potency, µM (series often up to 114 µM), for the others: at the highest dose activity change, negative = inhibition, hits mostly inhibitors. 1% of 390,000 active. AID 588453; further: nearly all actives have a fitted effect of over 65% in size
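Rat TrxR1 (90 nM in the dispensed reagent) was pre-reduced with 400 uM NADPH for 5 min at room temperature, then incubated with compound for 15 min. After 400 uM selenite was added, NADPH fluorescence (Ex 340/Em 450 nm) was followed for 8 min.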
mIDH1 inhibitor: inhibitors of human mutant IDH1 R132H; O75874; 0.093% of 390,000 active; IDH1-R132H enzyme, NADPH consumption, diaphorase/resazurin fluorescence; Potency, µM (series often up to 76.6 µM), inactives show at the top dose activity change, negative = inhibition, usual class: inhibitors; AID 602179; further: nearly all actives have a fitted effect of over 65% in size
Target sequence (O75874 whole entry R132H, stated change not applied): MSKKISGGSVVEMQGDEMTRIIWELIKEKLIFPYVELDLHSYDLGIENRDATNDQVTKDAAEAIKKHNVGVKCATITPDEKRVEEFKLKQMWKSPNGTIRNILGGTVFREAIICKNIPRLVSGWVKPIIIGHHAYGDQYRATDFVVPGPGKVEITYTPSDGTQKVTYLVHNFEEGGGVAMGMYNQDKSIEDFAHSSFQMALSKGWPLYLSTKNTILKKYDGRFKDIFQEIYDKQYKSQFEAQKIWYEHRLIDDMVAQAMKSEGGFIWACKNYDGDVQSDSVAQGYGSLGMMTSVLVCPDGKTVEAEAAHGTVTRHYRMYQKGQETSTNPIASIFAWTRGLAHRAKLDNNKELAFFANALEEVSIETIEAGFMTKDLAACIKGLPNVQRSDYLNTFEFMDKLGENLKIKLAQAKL
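IDH1-R132H (0.5 ug/mL dispensed) in pH 7.5 Tris buffer was preincubated 30 min with compound, then given a substrate mix of 0.016 mM NADPH and 2 mM alpha-KG for 80 min at room temperature; remaining NADPH was read by diaphorase/resazurin fluorescence.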
GALK inhibitor: blocks human galactokinase activity. P51570. Purified GALK, Kinase-Glo residual ATP luminescence. Potency, µM (doses to about 57.5 µM), for inactives: at the highest dose activity change, negative = inhibition, hits mostly inhibitors. 0.007% of 270,000 active
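GALK at 5 nM final was combined with compound, 35 uM ATP and 100 uM galactose in HEPES pH8.0 with MgCl2 and DTT. The reaction ran one hour at room temperature before luminescent ATP detection.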
Numbers without * were called inactive; ? = inconclusive; . = not tested or not shown; [ ] = remark or other dose. The call rests on the fitted dose curve; in most records, active means well fitted curve in the direction sought with a large enough effect; inconclusive means small, poorly fitted or top-dose-only effect, or another doubt; inactive means no such curve, though single readings can be large; an effect the other way counts as inactive or inconclusive. On the % scale 0 is the no-effect control and ±100 the full control effect; potency means the concentration at half of the fitted maximal effect.

SMILES | PKM2 act | TrxR1 substrate | Anesthetic bind | TrxR1 inh | mIDH1 inhibitor | GALK inhibitor
COc1ccc(C(C(=O)NC2CCCC2)N(C(=O)c2snc(C(N)=O)c2N)c2ccccc2OC)cc1OC (configuration not stated) | . | 25.6% | -5.8% | 15.8% | -6.7% | -0.4%
CC(=O)N1CCc2cc(C(=O)CN3CCC(C)CC3)ccc21 | -0.2% | -6.2%[57.1 µM] | -16.6% | ? | 13.9% | 1.9%
CCOC(=O)CNC1CC(=O)N(c2ccc(Br)cc2)C1=O (configuration not stated) | -4.0% | 3.1% | -3.7% | 28.2µM* | -1.9% | -2.9%
COc1ccc(C)cc1Nc1n[n+](-c2ccccc2)c(-c2ccc(N(C)C)cc2)s1 | -4.5% | -0.4% | -20.8% | 8.91µM* | ? | .
N#CC1=C(N)SC(N)=C(C#N)C1c1ccc([N+](=O)[O-])cc1 | -3.9% | -0.5% | -11.4% | 50.1µM* | -5.0% | -3.3%
Brc1ccc(-c2nn3c(-c4ccco4)nnc3s2)o1 | 4.8% | -0.6%[57.1 µM] | ? | 28.2µM* | -0.6% | -0.4%
N#C/C(=C\c1ccc([N+](=O)[O-])o1)C(=O)Nc1ccc(F)cc1 | 2.9% | 7.2% | -20.8% | 3.16µM* | 11.7% | 2.1%
Cc1cc(SCC(=O)N/N=C/c2ccc(O)c(O)c2)c(C)cc1Br | 16.4% | -3.7% | 22.4µM* | 11.6% | 5.0% | -0.3%
COc1ccc(-c2cn3nc(N4CCC(C(=O)NCc5ccccc5F)CC4)sc3n2)cc1 | . | -7.7% | -1.3% | -1.1% | 14.3% | .
CC(=O)NC(=S)c1c(N)n(Cc2ccccc2)c(=O)n(C)c1=O | 17.2% | . | -0.7% | . | . | 1.5%
CCOC(=O)N1CC=C2C(C#N)=C(N)C(C#N)(C#N)[C@H](c3ccccc3OCC)[C@H]2C1 | 1.0% | 5.2% | -12.1% | 50.1µM* | -19.8% | -4.2%
CCOC(=O)c1cnc2c(F)ccc(F)c2c1Sc1ccccc1 | -0.3% | -10.5% | -16.4% | 56.2µM* | -9.5% | 2.6%
CC(=O)c1sc(NC(=O)CCNC(=O)c2ccco2)nc1-c1ccccc1 | . | -19.6% | -12.3% | -17.7% | 0.0% | 2.1%
C=CCNC(=O)c1ccc(-c2ccc([N+](=O)[O-])cc2)o1 | 20.3% | -10.1%[57.1 µM] | -16.4% | 10µM* | 3.9% | 0.4%
CCOC(=O)c1c(C)oc2c1c1c(c3ccccc32)OCN(CCCC(=O)O)C1 | -0.6% | -1.2% | 7.5% | 3.55µM* | 11.9% | 4.2%
CC(=O)Nc1ccc(N(C(=O)c2cnccn2)C(C(=O)NC2CCCCC2)c2ccc(O)cc2)cc1 (configuration not stated) | 1.3% | 12.0%[57.1 µM] | -18.9% | 7.08µM* | -0.3% | -2.2%
CCN(CC(=O)Nc1cc(Cl)ccc1C)C(=O)COc1ccccc1F | -4.5% | -3.5% | -6.2% | 15.0%[57.1 µM] | -0.2% | -1.4%
CS(=O)(=O)n1nc(OC(=O)c2cccc3ccccc23)cc1N | -0.1% | -5.5% | ? | 56.2µM* | 4.1% | -2.8%
CCCNS(=O)(=O)c1ccc(OC)c(Cl)c1Cl | 0.1% | 3.9% | -10.8% | 14.8% | 6.7% | -2.1%
COC(=O)c1ccc(C(c2c(N)n(Cc3ccccc3)c(=O)n(C)c2=O)N2CCOCC2)cc1 (configuration not stated) | 12.6µM* | 4.6% | -5.8% | ? | 2.3% | 0.7%
CCC[n+]1c(/C=C/c2c(OC)cc(OC)cc2OC)ccc2ccccc21 | . | -8.3% | . | 26.8% | . | .
COC(=O)/C(C#N)=C/c1c(N2CCN(c3ccccc3)CC2)nc2ccccn2c1=O | . | -9.3% | -21.2% | -8.6% | -2.6% | .
O=C(CCCSc1ccccc1)Nc1nc(-c2ccco2)c(-c2ccco2)s1 | 17.8µM* | -1.6% | ? | ? | -5.2% | -0.1%
CCOC(=O)c1cnc2c(OC)cccc2c1N1CCN(c2ccccc2F)CC1 | . | -6.1% | 8.91µM* | 12.0% | -17.8% | .
C/C(=N\NC(=O)Cc1cccn1C)c1ccco1 | 2.7% | -2.6% | 1.2% | ? | 0.0% | -2.6%
SMILES | PKM2 act | TrxR1 substrate | Anesthetic bind | TrxR1 inh | mIDH1 inhibitor | GALK inhibitor
O=C(NNC1CC(=O)N(c2ccc(Br)cc2)C1=O)c1cccs1 (configuration not stated) | -0.9% | -1.0% | -10.4% | -15.2% | 5.9% | -1.0%
CCn1nnnc1-c1ccc(OC)c(S(=O)(=O)NCc2ccccc2)c1 | 7.2% | 0.1% | -6.4% | 14.4% | 2.1% | -0.1%
CC(=O)c1cccc(NS(=O)(=O)c2cccc(S(=O)(=O)c3ccc(Br)cc3)c2)c1 | . | 2.6% | ? | -20.8% | ? | .
COc1ccc(OC)c2sc(N3CCN(C(=O)C(C)(C)C)CC3)nc12 | . | 0.6%[57.1 µM] | -7.6% | 4.2%[57.1 µM] | -1.9% | .
CCOC(=O)c1cnc(-c2ccccc2)nc1C(F)(F)F | -3.6% | 1.8%[57.1 µM] | -6.8% | 13.3%[57.1 µM] | 2.4% | -0.5%
CCOC(=O)C1=C(C)N(c2ccc(OC)cc2)C(=O)/C1=C\c1ccc(O)c(OCC)c1 | ? | -3.0% | -22.3% | 39.8µM* | 0.1% | -0.8%
Cc1ccc2[nH]c(=O)c(CN(Cc3cccnc3)Cc3nnnn3CCN3CCOCC3)cc2c1 | -3.4% | 9.9% | -8.4% | 11.2µM* | 5.0% | -5.8%
O=C([C@@H]1CC=C[C@@H]2CCN(C3CCCCC3)C(=O)[C@@H]21)N1CCOCC1 | . | -0.8% | . | 3.6% | . | .
O=C(c1ccc(S(=O)(=O)c2cccc(Cl)c2)c([N+](=O)[O-])c1)N1CCN(Cc2ccccc2)CC1 | 3.16µM* | 8.7%[57.1 µM] | -21.3% | -41.4% | -3.7% | 2.3%
Cc1cc(C)n(CCc2nc3c4ccccc4nc(N4CCN(c5cccc(C)c5C)CC4)n3n2)n1 | . | -5.8% | -4.6% | -5.2% | -5.4% | .
O=CC(=O)c1ccc(Cl)cc1 | . | 2.9% | . | -7.8% | . | .
CCN(CC)c1cc(C)c2cc(NC(=O)/C=C/c3ccc(C)cc3)ccc2n1 | . | -3.5% | 18.4% | 11.5% | 22.3% | .
CC1CC(C)(C)Nc2ccc(OC(=O)c3ccco3)cc21 (configuration not stated) | 8.6% | -9.9% | ? | -7.8% | 2.9% | -0.7%
O=C(CSc1ccc2nc(-c3ccccc3)cn2n1)Nc1cccc(F)c1 | . | 16.3%[57.1 µM] | 74.1% | 11.3%[57.1 µM] | -1.0% | .
C/C=C\C=C/C(=O)Nc1cccc(C2=NOC3(C2)C[C@@H](C(N)=O)N(C(=O)/C=C/CC)C3)c1 (some centres not stated) | ? | -0.2% | -17.1% | 15.8µM* | 3.7% | 4.2%
Cc1cc(C)n(-c2nc3ccccc3nc2N2CCN(S(=O)(=O)c3ccc(F)c(C)c3)CC2)n1 | 10µM* | 1.1% | 3.4% | 5.0% | -1.7% | -0.4%
Cc1c(OC(=O)c2ccc([N+](=O)[O-])cc2)c2c(c[n+]1C)COC(C)(C)OC2 | -1.7% | 0.4% | -9.3% | 44.7µM* | 2.2% | -1.2%
